High-throughput results (PubChem)
Pf Dd2 growth: Plasmodium falciparum Dd2 growth inhibition | 4.3% of 120,000 active | P. falciparum Dd2 growth, SYBR Green, 72 h | AID 1347417 | Potency, µM (top dose mostly 28.9 µM), hits mostly inhibitors; active = well fitted inhibition curve with a large enough effect; note: nearly all actives have a fitted effect of over 65% in size
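Readout: SYBR Green fluorescence, 485 nm excitation, 535 nm emission, after ~16 h lysis at 37C. Before that, Dd2-infected red cells (2.5% hematocrit) grew 72 h with compound, 29 uM top final concentration.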
Each line names hits and unclear results; the compound was inactive in the other large screens. Only a selection was taken, and hits are over-represented in it overall.

Cc1ccc(-c2cccc(CN)c2)c(C)c1	Pf Dd2 growth 14µM
N#Cc1cccc(C(=O)N2CCCC(n3cc(-c4nc(C5CC5)no4)nn3)C2)c1 (stereo not drawn)	none
CCCC(=O)N1CCC(O)(c2ccccc2)[C@H](N2CCCC2)C1 (stereo partly drawn)	none
COc1ccc(CN2CCC(N3CCNC3=O)CC2)cc1	none
COc1cccc(C(=O)NCC2(COc3ccc(C(F)(F)F)cn3)C[C@@H](O)[C@@H](O)C2)c1 (stereo partly drawn)	none
O=C(c1ccoc1)N1CCC2(CC1)CC(N(C(=O)c1ccccc1)C1CC1)CCO2 (stereo not drawn)	none
CCCN(C(=O)c1cc2c(=O)[nH]c3ccc(C)cc3c2s1)c1ccc(CC)cc1	none
CCOc1cc(=O)n2c(c1C(=O)Nc1ccc(C)c(F)c1)CCCC2	none
O=C1NCCCCCN(S(=O)(=O)c2cccs2)[C@H]2CCCC[C@@H]12	none
Cc1ncoc1C(=O)N1Cc2ccccc2OC2(CCN(C)CC2)C1	none
c1cc(N2CCCCC2)ccc1-c1n[nH]c(C2CCOC2)n1 (stereo not drawn)	none
COCc1nc(C2CCCN(C(=O)COc3cccc(C)c3)C2)no1 (stereo not drawn)	none
CCOC(=O)c1cnc2c(C)cccc2c1NCCc1ccc(OC)c(OC)c1	none
COc1ccccc1CC(=O)Nc1ccc2nc(N3CCC(C)CC3)cc(C)c2c1	none
COc1ccc(CN2Cc3[nH]cnc3C[C@H]2C(=O)NCc2ccc(C#N)cc2)c2ccccc12	none
COc1ccc(-c2noc([C@@H]3C[C@H](NCc4ccccn4)CN3C)n2)cc1	Pf Dd2 growth 10µM
COc1cncc(NC(=O)C2=NO[C@@H]3CN(Cc4ccc(O)c(Cl)c4)C[C@H]23)c1	none
COc1cc(OC)cc(-c2nc(C3CC(=O)N(c4ccc(F)c(Cl)c4)C3)no2)c1 (stereo not drawn)	none
Fc1ccc(-c2ccc3ncc(Nc4ccc5c(c4)OCO5)n3n2)cc1	none
O=C(Nc1ccccc1)N[C@H]1C[C@H]2C(=O)NC[C@@H](CCC(=O)N3CCc4ccccc43)N2C1	none
CN1CCN(c2ccc3nnc(-c4cc(C(=O)Nc5cccc(Cl)c5)ccn4)n3n2)CC1	none
COc1ccc(O)c(CN2CCCC(Nc3ccc(F)cc3)C2)c1 (stereo not drawn)	Pf Dd2 growth 2.8µM
COc1cc2c(cc1OCc1ccccc1)N([S+](=O)([O-])c1ccc3c(c1)CCO3)CC21CCN(C)CC1	Pf Dd2 growth 3.55µM
Cc1nc2cccnc2n1CC1CCCN(C(=O)Nc2ccc(C(F)(F)F)cc2)C1 (stereo not drawn)	none
COc1ccc(OC)c(CNC(=O)CN2CC3CC(C2)[C@H]2CCCC(=O)N2C3)c1 (stereo partly drawn)	none
O=C1CC(c2ccccc2)N(C(=O)C2CC2)CCCN(C(=O)c2cccs2)CCN1 (stereo not drawn)	none
COCCc1noc(C2Cc3ccccc3N2C(=O)Nc2cc(C)cc(C)c2)n1 (stereo not drawn)	none
CC(C)N1C(=O)Cc2ccccc2C1C(=O)NCc1ccccc1Br (stereo not drawn)	none
Cn1cnc(S(=O)(=O)N2CCC3(CC2)N(c2ccccc2)C(=O)CS3=O)c1 (stereo not drawn)	none
CCCN(CCC)CCCNC(=O)c1cn(CC)c2ccc(S(=O)(=O)N3CCc4ccccc4C3)cc2c1=O	none
CC(C)NC(=O)C[C@@H]1c2nc(NC(=O)c3c(F)cccc3F)sc2C[C@@H]2[C@](C)(CO)[C@H](O)CC[C@]21C	none
Cc1ccoc1C(=O)N[C@@H]1CN(c2ncccn2)C[C@H]1CO	none
Cc1cc(F)ccc1OC1CN(C(=O)c2ccc3c(c2)OCO3)C1	none
Cc1ccc(NC(=O)N2C[C@@H](F)C[C@H]2C(=O)N2CCCCC2)c(C)c1	none
O=S(=O)(c1cccs1)N1C[C@@H](c2ccc(F)cc2)[C@@H]2[C@H]1C1CCN2CC1	Pf Dd2 growth 5.6µM
CCc1ccc(NC(=O)CC(c2cc(OC)c(OC)c(OC)c2)N2Cc3ccccc3C2=O)cc1 (stereo not drawn)	none
CSc1cccc(NC(=O)O[C@@H]2CC[C@]3(C)C(CC[C@@H](O)[C@H]3CC(=O)N3CC[C@H](NC(C)=O)C3)[C@]2(C)CO)c1 (stereo partly drawn)	none
CCN(CCCNC(=O)c1cc2c(=O)n(C)c3ccccc3c2s1)Cc1ccccc1	Pf Dd2 growth 5.01µM
Cc1nc(-c2ccc(N(C)C)cc2)cc([C@H]2CN3CC[C@H]2C[C@@H]3CNC(=O)C(C)(C)C)n1	Pf Dd2 growth 7.08µM
O=C(c1ccc2c(Cl)c3c(nc2c1)CCCC3)N1CCN(c2ccccc2F)CC1	none
CCc1ncc2c(N3CC4CCC(C3)N4CC(F)(F)F)nc3ccccc3n12	Pf Dd2 growth 3.16µM
COc1ncccc1Nc1cnc2ccc(N(C)C)nn12	none
COc1ccc(C(=O)NCC2(COc3cccnc3)C[C@@H](O)[C@@H](O)C2)cc1 (stereo partly drawn)	none
Cc1cccc(Nc2nnc(-c3ccc(C)c(S(=O)(=O)N4CCCCC4)c3)c3ccccc23)c1	none
C=CCC1(CO)CCCN(Cc2nc(C)cc(-c3ccccc3)n2)C1 (stereo not drawn)	Pf Dd2 growth 8.9µM
COc1cccc(C(=O)N[C@H]2[C@H](O)[C@H](O)C[C@@H]2c2cccnc2)c1	none
COc1cccc(CN2CCCN(Cc3ccncc3)C(c3ccccc3)CC(=O)NCC2)c1 (stereo not drawn)	Pf Dd2 growth 1.41µM
FC(F)(F)c1cc(Nc2cnc3ccc(N4CCOCC4)nn23)ccc1Cl	none
